TAG inh – reduces triacylglycerol accumulation in H9c2 cells; Nile Red lipid (TAG) fluorescence; cells loaded with 200 µM oleic acid; inhibition, % at 12.5 µM; actives 0.66% (n = 230,000);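 active means pattern-corrected inhibition of lipid staining of at least 50% with the nuclear-stain viability signal not falling by more than 50%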;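 further: 0% = DMSO wells and 100% = triacsin C control wells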
H9c2 protect – myocardial damage modulation in H9c2 cells; H9c2 cardiomyocytes, H2O2 injury protection, ATPLite, 2 h; protection from H2O2 cell death, % at 20 µM; actives 0.63% (n = 360,000);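 active means compounds giving at least 50% protection of heart cells from peroxide-induced death in the single-dose screen, raw or plate-pattern-corrected value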;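 further: 0% = DMSO wells with peroxide and 100% = DMSO wells without peroxide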
697 NFkB inh – lowers PMA/ionomycin-induced NF-kB signal in 697 B cells; AID 435022; 697 B-cell NF-kB luciferase reporter, 16 h; actives 0.33% (n = 330,000); inhibition, % at 4 µM; in the data active means inhibition above about 35%
Gli-Sufu antag – blocks Gli-Sufu signaling in a luciferase reporter | Sufu-KO-LIGHT fibroblasts, Gli luciferase reporter luminescence | inhibition, % at 5 µM | actives 0.74% (n = 340,000) | AID 588413;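 active means inhibition above about 55%, limit read from the data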;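 further: 0% = DMSO-treated cells and 100% = wells with medium but no cells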
Jurkat NFkB inh – lowers PMA/ionomycin-induced NF-kB signal in Jurkat cells; AID 435003; actives 0.53% (n = 330,000); inhibition, % at 4 µM; PMA/ionomycin-induced NF-kB luciferase reporter, luminescence; in the data active means inhibition above about 50%
COUP-TFII inh – NR2F2 (human) inhibition, primary screen. inhibition, % at 8.6 µM. actives 0.7% (n = 370,000). HEK293T NGFI-A luciferase reporter, luminescence. AID 686940. P24468;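 active means inhibition above a per-plate cutoff, mean inhibition of test wells between control levels plus 3 SD, cut at about 38% in these data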;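 further: cells cotransfected with COUP-TFII expression vector driving the NGFI-A reporter; 0% = median of COUP-TF2 test wells and 100% = reporter-only cells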
Target sequence (P24468 whole entry, looked up): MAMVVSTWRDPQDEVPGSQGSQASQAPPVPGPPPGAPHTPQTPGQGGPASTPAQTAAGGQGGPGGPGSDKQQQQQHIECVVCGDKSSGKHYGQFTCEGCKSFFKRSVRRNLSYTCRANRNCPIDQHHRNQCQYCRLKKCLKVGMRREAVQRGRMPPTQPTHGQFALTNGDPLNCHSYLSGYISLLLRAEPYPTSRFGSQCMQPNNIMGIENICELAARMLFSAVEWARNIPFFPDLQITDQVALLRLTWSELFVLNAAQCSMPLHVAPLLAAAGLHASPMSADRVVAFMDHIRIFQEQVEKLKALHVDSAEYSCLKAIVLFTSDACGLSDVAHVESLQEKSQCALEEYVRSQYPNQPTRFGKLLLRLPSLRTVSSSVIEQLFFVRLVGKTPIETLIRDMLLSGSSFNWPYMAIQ
Jurkat NFkB conf – lowers PMA/ionomycin-induced NF-kB signal in Jurkat cells | Jurkat NF-kB luciferase, 16 h | inhibition, % at 4 µM | actives 27% (n = 2,700) | shares compounds with Jurkat NFkB inh;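 active means inhibition reaching about 45% at 4 µM in either replicate, limit read from the data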;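 further: plate controls were PMA/ionomycin stimulated DMSO wells for no effect and unstimulated DMSO wells for full effect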
697 NFkB conf – inhibitors of the PMA/ionomycin-induced NF-kB reporter in 697 B cells, retest | actives 35% (n = 2,000) | inhibition, % at 4 µM | shares compounds with 697 NFkB inh | 697 B-cell NF-kB luciferase, 16 h | AID 449746; in the data active means inhibition mostly above about 28%, no sharp cut-off; inactive means mostly below about 22%
* hit, by the source's call; i = inactive; · = no result shown. Shown are actives, neighbours in structure and some others; about 2.6% of the full set was active somewhere.

SMILES | TAG inh | H9c2 protect | 697 NFkB inh | Gli-Sufu antag | Jurkat NFkB inh | COUP-TFII inh | Jurkat NFkB conf | 697 NFkB conf
O=S(=O)(Nc1cccc2ncccc12)c1cccs1 | · | 43 | -25 | 87* | 80* | · | 64* | ·
COC(=O)[C@]12C[C@H](CC(=O)N3CCCCC3)C(=O)N(CCc3ccc(OC)c(OC)c3)C1=C[C@H](COCc1ccccc1)O[C@@H]2C | · | · | · | · | · | -7 | · | ·
c1ccc(CSc2ccc(-c3ccccn3)nn2)cc1 | -30 | 4 | -187 | -115 | -160 | -34 | -87 | ·
Cc1cccc(Cn2cc(COC(=O)N(C)Cc3ccccc3)nn2)c1 | · | · | · | · | · | -26 | · | ·
O=C(Nc1ccc2c(c1)OCO2)c1ccc(Cl)cc1Cl | -15 | -14 | -211 | -151 | -157 | -69 | -65 | ·
COC(=O)[C@]12C[C@H](CC(=O)N3CCN(C(=O)C4CC4)CC3)C(=O)N(Cc3ccc(Cl)cc3Cl)C1=C[C@H](C(C)C)O[C@@H]2C1CC1 | · | · | · | · | · | 21 | · | ·
COc1ccc(/C=c2/sc3n(c2=O)C(c2ccccc2OC)C2=C(N=3)c3ccccc3CC2)cc1O (stereo not drawn) | · | 33 | -15 | 15 | 70* | 14 | 51* | ·
O=C(CCl)N(c1ccc(Cl)cc1)c1c[nH]c2ccccc12 | · | -15 | 80* | 88* | 71* | 10 | 26 | 36*
COC(=O)c1sccc1N/N=C/c1cccc(OC)c1O | -3 | -3 | -299 | -76 | -190 | -49 | -81 | -232
Cc1c(O)ccc(/C=N/Nc2ncccc2[N+](=O)[O-])c1O | · | 15 | -371 | -108 | -131 | -39 | · | -278
O=C(CN1CCc2onc(-c3ccc(-n4cc(COc5ccc([N+](=O)[O-])cc5)nn4)cc3)c2C1=O)N1CCOCC1 | · | · | · | · | · | -10 | · | ·
COC(=O)[C@]12C[C@H](CC(=O)NCc3cccc4ccccc34)C(=O)N(Cc3ccco3)C1=C[C@H](COCc1ccccc1)O[C@@H]2C | · | · | · | · | · | 1 | · | ·
COc1ccc2nc(NC(=O)Nc3ccccc3)sc2c1 | 8 | -38 | -335 | -91 | -223 | -44 | -128 | -317
CCOC(=O)CSc1nc2cc3c(cc2cc1C#N)OCCO3 | 15 | -1 | -356 | 17 | -173 | -52 | -101 | -208
Nc1c(-c2ccc(Cl)cc2)cnc2c(-c3ccc(F)cc3)cnn12 | · | -15 | -263 | -98 | -173 | -46 | -135 | -224
Cc1ccoc1C(=O)Nc1ccc2ccccc2c1 | · | -20 | -444 | -179 | -211 | -4 | -122 | -388
Cc1ccc(S(=O)(=O)N(C)[C@H]2C[C@H]3c4[nH]c5cccc(-c6ccccc6)c5c4CCN3C(=O)[C@H]2[C@H](C)O)cc1 | · | · | · | · | · | 14 | · | ·
Cc1c(C(=O)OCCOc2ccccc2)[nH]c2c1C(=O)CCC2 | -17 | -21 | -331 | -71 | -83 | 15 | · | -380
Clc1ccc(-c2cn3c(n2)-c2ccccc2C3)cc1Cl | · | -7 | -246 | -139 | -158 | -55 | -112 | ·
CN(C)c1ccc(-c2nnc(-c3cccs3)o2)cc1 | -10 | -17 | -238 | -142 | -161 | -63 | -115 | ·
Cc1ccc2nc(NC(=O)c3ccccc3F)sc2c1 | 2 | -17 | -261 | -80 | -163 | -18 | -133 | -229
Cc1cc(NS(=O)(=O)C2CCN(C(=O)Cc3ccc(Cl)c(Cl)c3)CC2)no1 | · | · | · | · | · | 0 | · | ·
COC(=O)Nc1sccc1C(=O)Nc1sccc1C(=O)OC | · | -1 | 39* | -1 | 2 | -16 | · | -3
Cc1cccnc1Nc1nc(-c2ccccc2)cs1 | · | -8 | -252 | -99 | -152 | -47 | -93 | -232
Cc1ccc(NC(=O)c2cc(S(=O)(=O)N3CCOCC3)cs2)cc1 | -8 | -11 | 15 | -1 | 21 | 16 | · | ·
SMILES | TAG inh | H9c2 protect | 697 NFkB inh | Gli-Sufu antag | Jurkat NFkB inh | COUP-TFII inh | Jurkat NFkB conf | 697 NFkB conf
CC(/C=N/Nc1nc2ccccc2[nH]1)=C\c1ccccc1 | 10 | -19 | -335 | -74 | -224 | -57 | -91 | -191
O=C(/C=C/c1cnc2ccccc2n1)NC12CC3CC(CC(C3)C1)C2 | · | -4 | -153 | · | -156 | -11 | 2 | ·
CC(=O)c1cccc(NC(=O)C2(C)Cc3c(-c4cccc(C(N)=O)c4)ccnc3O2)c1 (stereo not drawn) | 7 | 43 | · | · | · | 7 | · | ·
C[C@@H]1CN(c2ccc(N3CCNC[C@@H]3C)cc2C#N)CCN1Cc1ccccc1 | · | · | · | · | · | 13 | · | ·
COc1cccc(NC(=O)Cn2nnc(C(=O)Nc3cc(Cl)ccc3OC)c2N)c1 | · | -7 | -1 | 30 | 12 | -6 | · | ·
COc1ccc(O)c(C(=O)CC(=O)c2ccc(F)cc2)c1 | -5 | -17 | -296 | -110 | -133 | -38 | · | -303
Cc1cccc(-n2nc(C(=O)c3ccco3)cc(-c3nc4ccccc4[nH]3)c2=N)c1 | · | -12 | -65 | 44 | -19 | -9 | · | ·
Cc1cc(-c2nc(-c3ccc(C(C)(C)C)cc3)no2)no1 | 19 | -9 | -245 | -42 | -117 | -27 | · | ·
C=C1C(O)[C@@H]2O[C@]3(CC[C@H](/C=C/C(C)[C@@H]4CC(C)=CC5(O[C@H](C[C@@](C)(O)CO)CCC5O)O4)O3)CC[C@H]2O[C@@H]1C(O)CC(C)[C@H]1OC2(CCCCO2)CCC1C (stereo partly drawn) | · | · | -405 | 63* | 92* | · | 78* | -170
COC(=O)[C@]12C[C@H](CC(=O)N3CCCC3)C(=O)N(Cc3ccco3)C1=C[C@H](C1CCCC1)O[C@@H]2C | · | · | · | · | · | -5 | · | ·
CCCc1nc2oc3ccccc3c(=O)c2c(=O)n1-c1ccc(C)cc1 | 3 | 1 | -83 | -5 | -159 | -40 | -54 | ·
Cc1cccc(/C(N)=N/OC(=O)c2ccc(Cl)cc2Cl)c1 | · | -24 | -358 | -93 | -202 | 1 | -53 | -277
S=C(Nc1ccccc1)OC1CCC12CCC(c1ccccc1)CC2 (stereo not drawn) | · | · | · | · | · | -10 | · | ·
CC(C)c1cc(C(=O)Nc2cccc(Cl)c2)no1 | · | -12 | -141 | -49 | -232 | -46 | -91 | ·
Cc1cc(O)c2c(c1O)C(=O)[C@]13C(=C2O)C(=O)[C@@H]2[C@@H](O)[C@H]1[C@@H]1[C@H](O)[C@H]3C(=O)C3=C(O)c4c(O)cc(C)c(O)c4C(=O)[C@]312 | · | -9 | 44* | 78* | 85* | · | 87* | -18
COc1cc2sc3ccc(C#CC4(O)CCCCC4)cc3c(=O)c2cc1OC | 25 | -11 | -332 | -12 | -297 | -17 | -86 | -411
COc1ccc2oc(C(=O)N3CCc4ccccc43)c(C)c2c1 | -6 | -17 | -383 | -144 | -226 | -5 | -77 | -499
CC[C@H](CCC(=O)N(c1ccccc1)c1ccccc1)C1CC1 | · | · | · | · | · | 3 | · | ·
O=C(CCc1c[nH]c2ccccc12)OCc1cccc(C(F)(F)F)c1 | 3 | -9 | -19 | 4 | 51* | 12 | 17 | ·
CCn1c2ccccc2c2cc(NC(=O)COC(=O)c3cccc(F)c3)ccc21 | · | · | · | · | · | -13 | · | ·
Cc1cc(/C=N/NC(=O)c2cccs2)c(C)n1-c1ccccc1 | 0 | -31 | i | -4 | -196 | 15 | 0 | -38
Clc1ccccc1Nc1nc(-c2cccnc2)cs1 | 10 | -18 | -270 | -56 | -189 | -18 | -96 | -210
CCCCCCCCN1C(=O)[C@@H](CC(=O)N2CCN(C(=O)OCC)CC2)C[C@@]2(C(=O)OC)C1=C[C@H](COCc1ccccc1)O[C@@H]2C | · | · | · | · | · | 14 | · | ·
